Bioassay records (PubChem)
Rows were chosen to be rich in hits. Some 0.4% of all compounds tested hit in one or more screens of this group.
AID inhibitor = inhibitors of human activation induced cytidine deaminase; Potency, µM (titrated, usually from 115 µM), usual class: inhibitors; Q9GZX7; AID 1347428; hit rate 0.32% among 91,000; AID deamination FRET fluorescence, UDG-coupled, 4 h; note: nearly all actives have a fitted effect of over 25% in size
Target sequence (Q9GZX7 whole entry, looked up): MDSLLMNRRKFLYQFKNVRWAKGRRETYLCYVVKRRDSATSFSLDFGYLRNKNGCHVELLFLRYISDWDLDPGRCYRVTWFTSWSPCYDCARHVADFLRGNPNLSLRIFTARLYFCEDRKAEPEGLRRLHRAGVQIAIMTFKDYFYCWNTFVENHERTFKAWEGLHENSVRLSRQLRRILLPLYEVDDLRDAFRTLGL
UDG counterscr = UDG inhibition counter-screen | hit rate 0.14% among 91,000 | Potency, µM (titrated, usually from 115 µM), actives largely listed as inhibitors | FRET deamination/UDG coupled assay, UDG read, 4 h; note: nearly all actives have a fitted effect of over 65% in size
A number is an active result; - = inactive; ? = inconclusive; ! = repeats disagree. Calls come from the whole dose curve; as a rule, active = well fitted curve in the direction sought with a large enough effect; inconclusive = small, poorly fitted or top-dose-only effect, or another doubt; inactive = no such curve, though single readings can be large; an effect the other way counts as inactive or inconclusive.

SMILES | AID inhibitor | UDG counterscr
COc1cc(OC)c(N(C)C(=O)c2nn(C)c3c2CSc2ccccc2-3)cc1Cl | 45µM | -
CCCCOc1ccc(C#N)cc1OCC | - | -
Cc1cc(N)c2ccccc2[n+]1CCCCCCCCCC[n+]1c(C)cc(N)c2ccccc21 | 50µM | 89µM
COc1cccc(/C=C/c2nc3ccccc3s2)c1OC(F)F | - | -
N#C/C(=C\c1ccc(Cl)s1)C(=O)NC1CC1 | - | -
CNC(=O)NC(=O)C(Cl)c1ccccc1 (stereo unspecified) | - | -
COc1cccc(NC(=O)CSc2nc3c([nH]c4ccccc43)c(=O)n2-c2cccc(Cl)c2)c1 | - | -
NNCCc1ccccc1 | 45µM | 32µM
Cc1noc2ncnc(Nc3ccc(F)cc3)c12 | - | -
OB1Oc2ccccc2-c2ccccc21 | - | -
CC(C)Oc1cccc(C2CC(=O)Nc3nc(N)sc32)c1 (stereo unspecified) | 28µM | -
CCOc1ccc(C(=O)c2cn(CC(=O)Nc3ccc4c(c3)OCO4)c3ccc(OC)cc3c2=O)cc1 | 45µM | -
Cc1cccc(NC(=O)c2c(NC(=O)C(F)(F)F)sc3c2CCCCC3)c1 | 79µM | -
COc1ccc(/C=C/C(=O)c2ccc(C)cc2)cc1 | - | -
COc1cccc(-n2c(SCC(=O)Nc3cccc(C)c3)nc3c([nH]c4ccccc43)c2=O)c1 | 13µM | -
CC(C)Oc1ccc(CNC(=O)C2CCCCN2S(=O)(=O)c2ccc(F)cc2)cc1 (stereo unspecified) | ? | 89µM
FC(F)(F)c1cccc(N/N=C/c2ccc(Cl)cc2Cl)c1 | - | -
CCc1ccc(-n2c(Cc3ccccc3)nnc2SCc2nc(-c3cccs3)no2)cc1 | 39.8µM | ?
O=S1(=O)c2ccccc2N(Cc2ccc(Cl)cc2)c2ccccc21 | 79µM | -
O=C(C1CC1)N(Cc1ccc2c(c1)CN(S(=O)(=O)c1cc(F)cc(F)c1)CCO2)c1ccccc1 | - | -
Cc1ccc(N2CCN(C(=O)c3c4c(nc5ccccc35)C(=O)N(C3CCCCC3)C4)CC2)c(C)c1 | ? | -
CCc1ccc(NC(=O)c2sc3ncnc(N(C)C4CCCCC4)c3c2C)cc1 | - | 79µM
COc1ccc(NC(=O)c2cc(=O)c3ccccc3o2)cc1 | - | -
CCOc1ccc(-n2c(C)nc3cc(C(=O)NCCC4=CCCCC4)ccc32)cc1 | - | -
Cc1ccc2nc(Cl)c3cc(C(=O)N4CCCC(C)C4)sc3c2c1 (stereo unspecified) | 40µM | -
SMILES | AID inhibitor | UDG counterscr
O=C(N/N=C1/CC2C=CCC12)c1ccc(Cl)cc1 (stereo unspecified) | - | -
CCCCCc1ccc(-c2ccc(-c3ccc(C#N)cc3)cc2)nc1 | - | -
CCc1ccc(C(=O)Nc2sc(C)c(C)c2C#N)cc1 | - | -
C(=N\N=C1c2ccccc2-c2ccccc21)/c1c2ccccc2cc2ccccc12 | - | -
Cc1cc(=O)n(Cc2ccc(F)cc2Cl)c2c1c(C)nn2-c1ccccc1 | - | -
CC(C)NCC(O)c1cc(O)cc(O)c1 (stereo unspecified) | - | -
CCCn1nc(C(=O)NCCc2cccs2)c2ccccc2c1=O | - | -
CCOc1ccc(C(=O)c2cn(CC(=O)Nc3ccc4c(c3)OCO4)c3ccc(OCC)cc3c2=O)cc1 | - | -
Cc1ccc(C(=O)c2cn(Cc3ccccc3F)c3cc4c(cc3c2=O)OCO4)cc1 | 40µM | -
CCCNC(=O)c1cccc(CNCc2cccnc2)c1 | - | -
C=CCOc1ccc2c(C)c(CCC(C)C)c(=O)oc2c1 | - | -
Cc1ccc(C)c(Nc2nn3c(=O)c4ccc(C(=O)NCc5cccs5)cc4nc3s2)c1 | 40µM | -
COc1cc(OC)cc(C(=O)/C(=C/c2ccccn2)c2nc3ccccc3o2)c1 | - | -
CCOc1ccc(-c2nc(CSCC(=O)N3CCN(c4ccc(F)cc4)CC3)c(C)o2)cc1 | - | -
Cc1ccc(-c2noc(CSc3nnc(C4CC4)n3-c3ccccc3)n2)cc1 | - | 89µM
O=C(Nc1cccc(Cl)c1)c1c(NC(=O)C(F)(F)F)sc2c1CCCC2 | ? | -
COc1cccc(C(=O)C(Cl)C(=O)c2cccc(OC)c2)c1 | - | -
O=C(CSc1nnnn1-c1cccc(F)c1)NCC1(N2CCOCC2)CCCCC1 | - | -
CC1=CC(C)C2(COC(CC(C)C)OC2)C(C)C1 (stereo unspecified) | - | -
COc1ccccc1Nc1nn2c(=O)c3ccc(C(=O)NCc4cccs4)cc3nc2s1 | - | -
CC(C)C1CC(CCN2CCOCC2)(c2ccccc2)CCO1 (stereo unspecified) | - | -
Cc1ccc(C2=NC(c3ccccc3)=Nc3ccc(Cl)cc3N2)cc1 | - | ?
O=C(Nc1cccnc1N1CCCC1)N1CCN(c2cnccn2)CC1 | - | -
N#Cc1ccccc1OCc1ccccc1 | - | -
O=C(CSc1nc(-c2ccc(F)cc2)nc2c1Cc1ccccc1O2)Nc1cccc(C(=O)O)c1 | 40µM | -
SMILES | AID inhibitor | UDG counterscr
CCOC(=O)CNC(=O)c1cc(-c2ccc(C)s2)nc2ccccc12 | - | -
CCc1ccc(C(=O)c2cn(CC(=O)Nc3ccc(F)c(F)c3)c3cc(OC)c(OC)cc3c2=O)cc1 | - | -
CCOc1ccc(NC(=O)CSc2nc(-c3ccc(OC)cc3)nc3c2Cc2c(CO)cnc(C)c2O3)cc1 | - | -
Oc1ccc(NCc2ccc(OCc3ccccc3)cc2)cc1 | 2.8µM | -
COc1ccc2[nH]c(C)c(C(=O)CN3CCC(Cc4ccccc4)CC3)c2c1 | - | 89µM
O=C(C1=C(O)C(=O)N(c2nc3ccc(Cl)cc3s2)C1c1ccco1)c1ccco1 (stereo unspecified) | 50µM | -
Cc1ccc(-n2c(SCc3nc(-c4ccccc4C)no3)nnc2-c2ccncc2)cc1C | 32µM | ?
Oc1ccc(NCc2ccccc2OCc2ccccc2Cl)cc1 | 32µM | -
COc1ccc(-c2c(C)noc2-c2ccc(O)cc2O)cc1OC | - | -
Cc1ccc(C)c(CNC(=O)C2CCCCN2S(=O)(=O)c2ccc(F)cc2)c1 (stereo unspecified) | - | ?
COc1ccc(NC(=O)CC2Nc3ccccc3NC2=O)cc1 (stereo unspecified) | - | -
Cc1cc(NC(=O)c2oc3c(c2C)-c2[nH]ncc2CC3)ccc1Br | 35µM | -
Cc1ccc(CNC(=O)c2ccc(-c3nc(CS(=O)c4ccccc4)c(C)o3)cc2)cc1 (stereo unspecified) | - | -
Cc1ccc2nc(N3C(=O)C(O)=C(C(=O)c4ccco4)C3c3ccc(O)cc3)sc2c1 (stereo unspecified) | - | -
CCC(C)C(=O)N(Cc1ccccn1)C1CC1 (stereo unspecified) | - | -
Cc1ccc(C)c(N2CCN(C(=O)c3cccn4c(=O)c5ccccc5nc34)CC2)c1 | - | -
O=C(/C(Br)=C/Nc1cc(Cl)cc(Cl)c1)C(F)(F)F | - | -
CC(C)NC[C@H](O)c1ccc(O)c(O)c1 | 79µM! | -
Cc1ccc(N2CC(c3nc4ccccc4n3CCC3CCCCC3)CC2=O)cc1 (stereo unspecified) | - | ?
COc1ccccc1S(=O)(=O)Cc1ccc(C(=O)N2CCN(c3cc(Cl)ccc3C)CC2)o1 | ? | 89µM
COc1ccc(N(C)C(=O)c2cn(C3CCCCC3)c(=O)c3c2c2ccccc2n3C)cc1 | 40µM | ?
CCOC(=O)C1=C(C)NC(=O)NC1c1cn(-c2ccccc2)nc1-c1ccc(OCC)cc1 (stereo unspecified) | ? | -
